# Data reported in PubChem BioAssay (NCATS).
# Records with an inconclusive call do not appear. Active and inactive are the calls of the source. Calls follow the shape of the dose curve; as a rule, active = well fitted inhibition curve with a large enough effect; inconclusive = small, poorly fitted or top-dose-only effect, or effect the other way; inactive = flat fitted curve, though single readings scatter.
# Biological target: ATP-dependent 6-phosphofructokinase (Trypanosoma brucei brucei) (UniProt O15648)
# Sequence (O15648 whole entry, looked up): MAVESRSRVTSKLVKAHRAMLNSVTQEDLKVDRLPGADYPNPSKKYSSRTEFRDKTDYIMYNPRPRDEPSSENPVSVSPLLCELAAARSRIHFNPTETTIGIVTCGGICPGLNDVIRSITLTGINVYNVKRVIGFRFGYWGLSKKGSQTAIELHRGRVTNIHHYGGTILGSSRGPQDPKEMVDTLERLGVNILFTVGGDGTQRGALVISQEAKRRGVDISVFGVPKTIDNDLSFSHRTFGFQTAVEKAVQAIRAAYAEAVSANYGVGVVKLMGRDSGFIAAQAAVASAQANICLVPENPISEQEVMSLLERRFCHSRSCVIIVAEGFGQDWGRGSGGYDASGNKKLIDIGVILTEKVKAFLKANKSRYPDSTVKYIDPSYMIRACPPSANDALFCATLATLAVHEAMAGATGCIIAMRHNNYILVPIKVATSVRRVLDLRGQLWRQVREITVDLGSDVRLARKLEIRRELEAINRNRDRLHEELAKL
# Assay: qHTS Assay to Find Inhibitors of T. brucei phosphofructokinase: hit validation (AID 492961);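 also: luminescence reports ADP formed as PFK phosphorylates fructose-6-phosphate with ATP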
# Details: T. brucei PFK, ADP-Glo luminescence; series mostly up to 51.4 µM; activity change, negative = inhibition: at the top concentration
# In short: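 Inhibition of parasite PFK is measured as reduced ADP formation, quantified via luciferase after ATP depletion. Assay used 0.1 mM ATP, 0.5 mM F6P, 1.25 nM enzyme, 45 min incubation.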
# % is scaled to controls: 0 for no effect and ±100 for the full control effect.
row,Structure (SMILES),"activity change, negative = inhibition"
1,C=CC[C@@H]1/C=C(\C)C[C@H](C)C[C@H](OC)[C@H]2O[C@@](O)(C(=O)C(=O)N3CCCC[C@H]3C(=O)O[C@H](/C(C)=C/[C@@H]3CC[C@@H](O)[C@H](OC)C3)[C@H](C)[C@@H](O)CC1=O)[C@H](C)C[C@@H]2OC,12.3% (inactive)
2,Cc1ncc(COP(=O)(O)O)c(CN)c1O,20.5% (inactive)
3,CCCOC(=O)c1ccccc1O,7.82% (inactive)
4,N[C@@H](Cc1cc(I)c(Oc2ccc(O)c(I)c2)c(I)c1)C(=O)O,12.6% (inactive)
5,Cc1cccc(Nc2ncccc2C(=O)O)c1C,-4.89% (inactive)
6,COc1ccc2nc(NC(=O)Nc3ccccc3)sc2c1,-7.32% (inactive)
7,O=C(NNCNNC(=O)c1ccncc1)c1ccncc1,-9.65% (inactive)
8,CC(=O)Nc1c(I)c(C(=O)O)c(I)c(N(C)C(C)=O)c1I,5.61% (inactive)
9,CN=C1C=CC(=C(c2ccc(N(C)C)cc2)c2ccc(N(C)C)cc2)C=C1,-15.3% (inactive)
10,O=C(c1cc2ccccc2o1)N1CCN(Cc2ccccc2)CC1,-2.79% (inactive)
11,CS(=O)(=O)c1ccc([C@@H](O)[C@@H](COC(=O)CN)NC(=O)C(Cl)Cl)cc1,-1.73% (inactive)
12,O=C(O)c1cc(N=Nc2ccc(O)c(C(=O)O)c2)ccc1O,-4.9% (inactive)
13,Cn1c(O)c(N=NC(N)=S)c2ccccc21,14.4% (inactive)
14,CC1(C)S[C@@H]2[C@H](NC(=O)C3(N)CCCCC3)C(=O)N2[C@H]1C(=O)O,-1.86% (inactive)
15,NC(=O)C1c2ccccc2CCc2ccccc21,6.08% (inactive)
16,CCCCCCOC(=O)c1cccnc1,-4.01% (inactive)
17,CCN(CC)CCC(=O)N1c2ccccc2Sc2ccc(Cl)cc21,6.85% (inactive)
18,NC(N)=O,0.386% (inactive)

row,Structure (SMILES),"activity change, negative = inhibition"
1,CCCCCCCCCCCC(=O)OCC(O)CO (stereo unspecified),2.38% (inactive)
2,O=P(O)(O)OP(=O)(O)O,-13.3% (inactive)
3,Oc1cc(O)cc(O)c1,-0.381% (inactive)
4,FC(F)(F)COCC(F)(F)F,2.37% (inactive)
5,CCCCO,12.4% (inactive)
6,CC/C=C\C/C=C\C/C=C\C/C=C\C/C=C\C/C=C\CCC(=O)O,5.78% (inactive)
7,CC(O)CN(C)C (stereo unspecified),11.7% (inactive)
8,CCOC(C)OCC,5.81% (inactive)
9,CCCC(CCC)C(=O)OC1C[C@H]2CC[C@@H](C1)[N+]2(C)C (stereo partly specified),-3.92% (inactive)
10,NCCN,9.08% (inactive)
11,CCCCCCCCCC(=O)NO,3.22% (inactive)
12,CN1c2c(nc(N)[nH]c2=O)NCC1CNc1ccc(C(=O)NC(CCC(=O)O)C(=O)O)cc1 (stereo unspecified),-11.2% (inactive)
13,OCl,1.28% (inactive)
14,O=C(O)CCCC/C=C(\c1ccccc1)c1cccnc1,11.3% (inactive)
15,C/C=C/C=C/C(=O)O,14.7% (inactive)
16,CC[C@H]1OC(=O)[C@H](C)[C@@H](O[C@H]2C[C@@](C)(OC)[C@@H](O)[C@H](C)O2)[C@H](C)[C@@H](O[C@@H]2O[C@H](C)C[C@H](N(C)C)[C@H]2O)[C@](C)(O)C[C@@H](C)CN(C)[C@H](C)[C@@H](O)[C@]1(C)O,6.63% (inactive)
17,CO/N=C(/C(=O)N[C@@H]1C(=O)N2C(C(=O)O)=C(COC(N)=O)CS[C@H]12)c1ccco1,6.94% (inactive)
18,Nc1ncnc2c1ncn2[C@H]1CC[C@@H](CO)O1,-4.31% (inactive)
